Reference: PubChem BioAssay (NCI)
The panel holds about 79,000 compounds, 15% with a hit somewhere; the sample as a whole holds those more often. The source made the active and inactive calls. Rule as the data show it: active = growth inhibition above about 70%; inactive = the rest.

Test: NCI Yeast Anticancer Drug Screen. Data for the cln2 rad14 strain (AID 165);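 also: 0% = growth equal to vehicle treated cultures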
Conditions: S. cerevisiae cln2 rad14 strain, at 50.0 µM, hits give high values
In short: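 Strain: cln2 rad14 yeast, altered in cell cycle control and DNA damage repair. Read-out: growth inhibition vs vehicle.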

**Q.** For `CCCCN=C(C)CC(=O)CC(=O)c1ccccc1`, which growth inhibition is on record?
**A.** The growth inhibition was -53.6% (inactive).

**Q.** For `COc1ccc2c(c1OC)C(=O)OC2(O)C1=NCCc2cc3c(cc21)OCO3` (configuration not stated), which growth inhibition is on record?
**A.** Its growth inhibition is 21.3% (inactive).

**Q.** Which growth inhibition does the source give for `Cc1ccc(NC(=O)CCSC(=O)Nc2ccc(C)cc2)cc1` here?
**A.** Its growth inhibition is 21.2% (inactive).

**Q.** Which growth inhibition does the source give for `Clc1ccc(-c2ccncc2)cc1` here?
**A.** The growth inhibition was -69.7% (inactive).

**Q.** With `COc1ccc(/C=C2\N=C(c3ccc(N)cc3)OC2=O)cc1OC` as the compound, how does the growth inhibition read?
**A.** The growth inhibition was 20.1% (inactive).

**Q.** For `COc1ccc(/C=N/NC(=O)O)cc1`, which growth inhibition is on record?
**A.** Its growth inhibition is -12.3% (inactive).

**Q.** For `Oc1cccc2nc3cc(CN4CCOCC4)c(CN4CCOCC4)cc3nc12`, which growth inhibition is on record?
**A.** Its growth inhibition is 2.7% (inactive).

**Q.** Which growth inhibition does the source give for `CCC(=O)NCCc1ccccc1` here?
**A.** Its growth inhibition is -13.1% (inactive).

**Q.** For `N=C(CNC(=O)OCc1ccccc1)N1CCCC1C(=O)O` (configuration not stated), which growth inhibition is on record?
**A.** Its growth inhibition is -1.7% (inactive).

**Q.** Which growth inhibition does the source give for `Clc1ccc(SCSc2ccc(Cl)cc2)cc1` here?
**A.** Its growth inhibition is -33.5% (inactive).

**Q.** With `COc1ccc(C(=O)Nc2ccccc2C#N)cc1` as the compound, how does the growth inhibition read?
**A.** The growth inhibition was -1.25% (inactive).

**Q.** Which growth inhibition does the source give for `O=C(NN1C(=O)C(Cl)C1c1ccccc1Cl)c1ccccc1O` (configuration not stated) here?
**A.** Its growth inhibition is -5.55% (inactive).

**Q.** Which growth inhibition does the source give for `Cc1ccc(C)c(N2C(=O)C(=O)C(c3nc4ccccc4o3)/C(=N/N)C2=O)c1` (configuration not stated) here?
**A.** Its growth inhibition is -17% (inactive).

**Q.** For `C#Cc1cccc(N=Cc2cc(Cl)cc(C)c2O)c1`, which growth inhibition is on record?
**A.** Its growth inhibition is 10.1% (inactive).

**Q.** Which growth inhibition does the source give for `CC1=CCC(=O)[C@]2(C)C(CC(=O)O)[C@]3(C)C4=C(C)C(c5ccoc5)C[C@@H]4O[C@@H]3[C@H](O)[C@@H]12` (some centres not stated) here?
**A.** The growth inhibition was 41% (inactive).

**Q.** For `Cc1[nH]c2c(O)ccc(O)c2c1C`, which growth inhibition is on record?
**A.** The growth inhibition was -20.6% (inactive).

**Q.** Which growth inhibition does the source give for `CCOC(=O)/C(=C\c1c(C)[nH]c2ccccc12)P(=O)(OCC)OCC` here?
**A.** The growth inhibition was -0.3% (inactive).
